Assay outcomes: PubChem BioAssay, several laboratories
An excerpt weighted towards active compounds, which were near 1.3% of everything screened.
Keap1-Nrf2 PPI: disrupts human Keap1 binding to Nrf2 peptide | Q14145 | Keap1 Kelch-Nrf2 peptide fluorescence polarization, 1536-well | inhibition, % at 9.4 µM | 340,000 tested, 0.15% active | AID 504523; in the data active = inhibition above about 12%;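 note: human Keap1 Kelch domain with fluorescein labeled Nrf2 9mer peptide probe; 0% = neutral control wells and 100% = peptide positive control; higher means more block of Keap1 binding to Nrf2 peptide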
MCL1 BIM primary: inhibitors of human MCL1 binding to BIM-BH3 peptide; Q07820; GST-MCL1 / FITC-Bim-BH3 fluorescence polarization; inhibition, % at 10.9 µM; 320,000 tested, 0.68% active; AID 2057;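 active = inhibition above the mean inhibition of all tested compounds plus 3 SD, set per campaign, cut at about 40% in these data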;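 note: 0% = DMSO wells and 100% = unlabeled Bim-BH3 peptide control; higher means more loss of mP so more displacement of Bim peptide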
BCLXL inh: inhibitors of human Bcl-xL. AID 2129. 320,000 tested, 0.7% active. GST-Bcl-xL / FITC-Bim BH3 peptide fluorescence polarization. inhibition, % at 10.9 µM. Q07817;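 active = inhibition above the mean of all tested compounds plus 3 SD, cutoff set per campaign, cut at about 30% in these data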;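 note: 0% = DMSO wells and 100% = unlabeled Bim-BH3 peptide competitor; inhibitors lower millipolarization by displacing the labeled peptide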
GLD-1 RNA inh: GLD-1-TGE RNA interaction inhibition (C. elegans). purified GLD-1 + fluorescein TGE RNA, fluorescence polarization. inhibition, % at 5.96 µM. 320,000 tested, 0.44% active. AID 2280;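 active = percent inhibition above a per-plate cutoff, the plate mean of test compounds plus 3 SD, cut at about 30% in these data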;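 note: 0% = DMSO wells with GLD-1 and probe and 100% = wells lacking GLD-1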
C-LANA FP: blocks KSHV LANA C-terminal domain binding to DNA | AID 504423 | 340,000 tested, 0.078% active | MBP-C-LANA/FAM-LBS DNA binding, fluorescence polarization | inhibition, % at 9 µM;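 active = highest replicate inhibition at or above 60% at 9 µM, even if other replicates fall short; inactive = all replicates below 60% inhibition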;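 note: 0% = neutral control wells and 100% = 4 µM acridine orange control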
E coli Lon inh: inhibits E. coli Lon protease. 360,000 tested, 0.42% active. purified E. coli Lon protease, fluorescence polarization. inhibition, % at 7.94 µM; in the data active = inhibition above about 13%, passing the limit was not always enough;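 note: 0% = enzyme with probe and DMSO and 100% = no enzyme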
Target sequence (P0A9M0 whole entry, looked up): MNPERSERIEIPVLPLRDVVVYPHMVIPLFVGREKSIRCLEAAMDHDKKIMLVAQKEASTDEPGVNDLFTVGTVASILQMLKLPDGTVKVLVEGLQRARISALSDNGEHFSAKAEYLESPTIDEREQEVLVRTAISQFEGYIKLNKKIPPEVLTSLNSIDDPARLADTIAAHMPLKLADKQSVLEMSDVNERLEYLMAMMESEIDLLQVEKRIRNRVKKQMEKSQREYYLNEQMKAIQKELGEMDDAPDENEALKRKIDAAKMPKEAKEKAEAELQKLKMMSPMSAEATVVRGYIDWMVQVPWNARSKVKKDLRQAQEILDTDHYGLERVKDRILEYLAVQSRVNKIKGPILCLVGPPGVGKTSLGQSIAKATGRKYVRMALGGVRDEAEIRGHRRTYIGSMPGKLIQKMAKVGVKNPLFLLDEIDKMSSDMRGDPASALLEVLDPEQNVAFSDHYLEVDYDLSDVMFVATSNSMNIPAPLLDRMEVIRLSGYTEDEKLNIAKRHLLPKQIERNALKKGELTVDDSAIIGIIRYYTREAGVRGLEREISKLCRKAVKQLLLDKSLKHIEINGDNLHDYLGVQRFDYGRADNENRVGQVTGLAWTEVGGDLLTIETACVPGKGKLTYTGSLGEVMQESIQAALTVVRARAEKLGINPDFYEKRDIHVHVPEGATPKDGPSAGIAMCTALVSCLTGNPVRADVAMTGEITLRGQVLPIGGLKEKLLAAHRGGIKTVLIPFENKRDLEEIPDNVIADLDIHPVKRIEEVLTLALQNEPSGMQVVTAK
GLD-1 TGE cf: GLD-1 TGE RNA interaction inhibition, confirmation | inhibition, % at 5.96 µM | 550 tested, 10% active | AID 2459 | shares compounds with GLD-1 RNA inh | GLD-1/FL-TGE RNA fluorescence polarization, biochemical;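 active = average inhibition across triplicates above the hit cutoff set in the primary screen, cut at about 32% in these data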;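 note: 0% = GLD-1 with RNA probe and DMSO and 100% = wells lacking GLD-1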
Keap1 Kelch bind: binds and thermally shifts human Keap1 Kelch domain; shares compounds with Keap1-Nrf2 PPI; Keap1 Kelch thermal shift, delta Tm; stronger effect = higher value; max delta Tm, degrees C; 400 tested, 8% active; AID 651823; in the data active = max delta Tm above about 0.48 degrees C
eLon confirm: E. coli Lon inhibition confirmation. shares compounds with E coli Lon inh. purified E. coli Lon, fluorescence polarization. inhibition, % at 7.94 µM. 1,400 tested, 31% active. AID 602230; in the data active = inhibition above about 16%;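 note: 0% = enzyme with probe and DMSO and 100% = no enzyme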
* marks the source's active call; other numbers are inactive results; x = no result given; + = active, no number.

SMILES | Keap1-Nrf2 PPI | MCL1 BIM primary | BCLXL inh | GLD-1 RNA inh | C-LANA FP | E coli Lon inh | eLon confirm | others
CCN1C(=O)NC(=O)/C(=C\c2cn(CC(=O)N3CCCCC3)c3ccccc23)C1=O | 21* | -12 | -7 | -18 | 37 | -33 | x | Keap1 Kelch bind=-0.11
Oc1cc(Cl)c(Cl)c(Cl)c1Cl | 1 | x | x | x | -1 | 49* | -12
O=[N+]([O-])c1ccc(N2CCOCC2)c2cccnc12 | 1 | 3 | 8 | 2 | -1 | -2 | x
CCN(CC)CCN1Cc2ccccc2C1=N | -6 | 36 | 32* | 36* | -1 | -3 | x | GLD-1 TGE cf=-3
Cc1ccc(OCC(=O)N2CCCC(N3CCN(c4ccc(F)cc4)CC3)C2)cc1 (configuration not stated) | 2 | 6 | 9 | -1 | 0 | -8 | x
O=c1oc2ccccc2c(O)c1[C@H]1c2ccc(O)cc2Oc2c1c(=O)oc1ccccc21 | -9 | 5 | 8 | 3 | 0 | 18* | 17*
COc1ccc(OCC(=O)N2CCCC(N3CCN(c4ccccc4C)CC3)C2)cc1 (configuration not stated) | 5 | -2 | 2 | -3 | -1 | 134* | -4
O=C1CN(O)C(c2ccccc2)=c2cc(Br)ccc2=N1 | -2 | 4 | -2 | 1 | 0 | -4 | x
COc1cccc2c1C(=O)c1c(O)c3c(c(O)c1C2=O)CC(O)(C(C)=NO)CC3OC1CC(N)C(O)C(C)O1 (configuration not stated) | 5 | x | x | x | 114* | + | +
NS(=O)(=O)c1cccc(N2CCNCC2)c1 | -6 | 9 | 8 | -1 | 3 | -1 | x
CCC(c1nnnn1C1CCCCC1)N1CCC2(CC1)C(=O)NCN2c1ccccc1 (configuration not stated) | x | x | x | x | x | -2 | x
COc1ccc(NC2(C#N)CCCCC2)cc1 | 0 | -2 | 4 | 1 | -1 | -3 | x
N#Cc1ccc(/C=C/C(=O)O)cc1 | -6 | 4 | 6 | 55* | -1 | -1 | x | GLD-1 TGE cf=0
CCOc1cccc(=NC2CCCCC2)c2c(C)n(C)c(C)c12 | x | 14 | 18 | -9 | x | 90* | 0
COC(=O)CCCCC1SCC(NC(=O)c2ccccc2)C1Cl (configuration not stated) | 1 | 46* | 48* | 38* | 0 | -1 | x | GLD-1 TGE cf=19
COc1cc(C2(C#N)CCN(C)CC2)cc(OC)c1OC | -6 | x | x | x | 0 | 4 | x
CNC(=O)Oc1cccc(-c2cn3cc(OC(=O)NC)ccc3n2)c1 | 5 | 20 | 22 | 42* | 3 | 35* | 4 | GLD-1 TGE cf=13
CC1CC(C)CN(C(=O)COC(=O)c2cn(C)c3ccccc23)C1 (configuration not stated) | 0 | 3 | 2 | 9 | 1 | -16 | x
N#C/C(=C\c1ccc(O)cc1)C(=O)O | -2 | x | x | x | 2 | -6 | x
N#CC1c2ccccc2-n2nncc2CN1Cc1cc(Cl)cc(Cl)c1 (configuration not stated) | -4 | x | x | x | -1 | -6 | x
CCC(=NC(C)c1ccccc1)c1c(O)[nH]c(=O)[nH]c1=O (configuration not stated) | -3 | 2 | 0 | 0 | 0 | 21* | 6
Cc1c(C=O)c2ccccc2n1Cc1cccc(F)c1 | -4 | -11 | -2 | 2 | -1 | 7 | x
O=[N+]([O-])c1ccc(N2CCOCC2)c2c1no[n+]2[O-] | x | x | x | x | x | 29* | 4
CCC(=NCCC(c1ccccc1)c1ccccc1)c1c(O)[nH]c(=O)[nH]c1=O | 0 | -4 | -1 | 0 | -1 | -2 | x
